Calls of active or inactive are those of the source. The call rests on the fitted dose curve; in most records, active means well fitted curve in the direction sought with a large enough effect; inactive means no such curve, though single readings can be large or run the other way.
What follows are molecules tested against Pyruvate kinase PKLR (Homo sapiens) (UniProt P30613) (assay: qHTS for Activators of Human Muscle Isoform 2 Pyruvate Kinase (PK): Extended Characterization using Reticulocyte PK Probe 2). Conditions: purified hPK-R, ATP production, Kinase-Glo luminescence; series mostly up to 58 µM.
Chain of Pyruvate kinase PKLR (Homo sapiens) (P30613 whole entry, looked up, canonical isoform): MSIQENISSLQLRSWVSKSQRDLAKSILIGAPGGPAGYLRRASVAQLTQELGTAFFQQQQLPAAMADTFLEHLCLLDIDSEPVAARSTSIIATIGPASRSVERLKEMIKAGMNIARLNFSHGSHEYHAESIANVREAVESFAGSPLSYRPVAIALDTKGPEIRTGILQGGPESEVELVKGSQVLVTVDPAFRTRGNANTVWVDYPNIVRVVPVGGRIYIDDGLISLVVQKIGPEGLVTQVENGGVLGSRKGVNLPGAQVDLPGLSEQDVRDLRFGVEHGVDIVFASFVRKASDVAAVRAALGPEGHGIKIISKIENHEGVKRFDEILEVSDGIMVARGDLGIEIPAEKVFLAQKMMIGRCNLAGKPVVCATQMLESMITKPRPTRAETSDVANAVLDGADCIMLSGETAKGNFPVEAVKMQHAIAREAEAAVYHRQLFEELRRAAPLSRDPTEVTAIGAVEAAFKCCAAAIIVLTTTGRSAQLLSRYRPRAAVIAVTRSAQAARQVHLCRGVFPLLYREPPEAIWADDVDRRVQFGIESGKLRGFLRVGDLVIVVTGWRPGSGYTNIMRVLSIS
Excerpt: Human pyruvate kinase reticulocyte (hPK-R) enzyme was supplied as a highly purified (>95% pure) preparation from Structural Genomics Consortium in Toronto (Ontario, Canada) and assayed for its ability to generate ATP from ADP using phosphoenolpyruvate (PEP) as a substrate. ATP generation was detected in a coupled reaction by luciferase-mediated luminescence, an ATP-dependent process. Pyruvate kinase substrates, PEP and ADP, were present in the assay at Km and approximately 10-fold below Km respectively. The enzyme was assayed at an intermediate level of activity to screen for both inhibitors and activators. NIH Chemical Genomics Center [NCGC] NIH Molecular Libraries Probe Centers Network [MLPCN] MLPCN Grant: MH085679 Assay Submitter (PI): Matthew G. Vander Heiden, Harvard Medical School
Three uL of substrate mix (at r.t.) in assay buffer (50 mM Imidazole pH7.2, 50 mM KCl, 7 mM MgCl2, 0.01% Tween 20, 0.05% BSA) was dispensed into white solid bottom 1,536 well microtiter plates so that the final concentrations of substrates in the assay were 0.1 mM ADP and 0.5 mM PEP. 23 nL of compound were delivered by a pin tool and 1 uL of enzyme mix (final concentration of 0.1 nM) in assay buffer (4 degree Celsius) was added. Plates were incubated at room temperature for 1 hour. Two uL of detection mix (Kinase-Glo, Promega; at 4 degree Celsius protected from light) was added and luminescence read by a ViewLux (Perkin Elmer) at 1 second exposure/plate. Data were normalized to the uninhibited (row 31). Additionally, a no enzyme and 5-fold enzyme control was dispensed in row 32, split equally between the two conditions.

outcome, inactive:
Cc1ccc(NS(=O)(=O)c2ccc3c(c2)CCC(=O)N3)cc1C
Nc1cccc(S(=O)(=O)N2CCCN(S(=O)(=O)c3ccc4c(c3)OCCO4)CC2)c1
O=S(=O)(c1ccc2c(c1)OCCO2)N1CCN(S(=O)(=O)c2c(F)cccc2F)CC1
COc1cccc(Cn2ncc3c4sc(S(C)=O)cc4n(C)c3c2=O)c1 (centres undefined)

Reference: PubChem BioAssay AID624388 (National Center for Advancing Translational Sciences (NCATS), 2012)
